Data on twelve compounds can be found in PubChem BioAssay (NCI).

This is part of a sample that, as a whole, favours compounds with a hit. Of some 83,000 tested, about 20% had one in any assay.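 Each cell line was grown in a 96-well plate and treated with one concentration of compound for 48 hours. Values below 10 were considered active.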 A number with no mark means an inactive call. Calls of active or inactive are those of the source.

The first test has as its system 786-0 renal. The test can be described thus: NCI-60 one-dose screen, 48 h (100 = growth as untreated, 0 = no growth, -100 = all killed). To be noted: 10 µM unless noted.
On to `O=C(Nc1ccc(F)cc1)Nc1ccc(NC(=O)c2cc(Cl)nc3ccccc23)cc1`, for which the growth was 98.4%.
Same read-out and setting: under `O=C(CCN1CCCC1)Nc1ccc2c(Nc3ccc(F)cc3)c3ccccc3nc2c1` stands -35.9% (active); under `CC(Sc1nc2ccccc2c(=O)n1CCc1ccc(S(N)(=O)=O)cc1)C(=O)Nc1ccc(Cl)cc1` (configuration not stated), 80.2%.
With `O=C(N/N=C/c1cc2ccccc2n2nnnc12)Nc1ccccc1`, the growth is 91.5%.
On to `CC1(C)CC(=O)C2=C(C1)N(c1ccc(F)cc1F)C(N)=C(C#N)C2c1cc(Br)ccc1F` (configuration not stated), for which the growth is 98.6%.

The test system of a further test is COLO 205 colon. The test is described as above. To be noted: 10 µM unless noted.
Take `O=C(/C=C/c1ccc(Cl)cc1)c1ccc(NC(=O)N2CCN(c3cc4c(cc3F)c(=O)c(C(=O)O)cn4C3CC3)CC2)cc1`: the growth is 115%.
Same read-out and setting: under `O=C(/C=C(/C=C/c1csc2ccccc12)OB(F)F)/C=C/c1csc2ccccc12` stands -2% (active); under `CN1CCN(C(=O)[C@]23CCC(C)(C)C[C@H]2C2=CC[C@@H]4[C@@]5(C)C/C(=C/c6cccnc6)C(=O)C(C)(C)[C@@H]5CC[C@@]4(C)[C@]2(C)CC3)CC1`, 42.9%; under `CC1=CCC(OC(=O)C(C)(O)CCC(O)(C(=O)OC2(C)C=CC(O)(C(C)C)CC2)C(C)C)(C(C)C)CC1` (configuration not stated), 116%.
On the same count and under the same terms, under `NC1=NN=C(N)C1=Cc1cc2ccccc2n2nnnc12` stands 99.7%.
The same measure, in the same setting: under `COc1ccc(NC(N)=NCCCOc2ccc(F)cc2)cc1` stands -0.958% (active); under `O=C1c2ccc3c4c(ccc(c24)C(=O)N1CCCNCc1ccccc1)C(=O)N(CCCNCc1ccccc1)C3=O`, -43.3% (active).
